G9a inh = qHTS Assay for Inhibitors of Histone Lysine Methyltransferase G9a; Histone-lysine N-methyltransferase EHMT2 (Homo sapiens), Q96KQ7; G9a H3K9 monomethylation, AlphaScreen, 2 h; Potency, µM (doses to about 102 µM), for inactives: top-dose activity, negative = inhibition, hits mostly inhibitors; hit rate 8.8% among 350,000; AID 504332, 2011; also: potency is read from the fitted curve at half-maximal effect; % is scaled to controls: 0 for no effect and ±100 for the full control effect; nearly all actives have a fitted effect of over 75% in size
Target sequence (Q96KQ7 913-1193 limits assumed): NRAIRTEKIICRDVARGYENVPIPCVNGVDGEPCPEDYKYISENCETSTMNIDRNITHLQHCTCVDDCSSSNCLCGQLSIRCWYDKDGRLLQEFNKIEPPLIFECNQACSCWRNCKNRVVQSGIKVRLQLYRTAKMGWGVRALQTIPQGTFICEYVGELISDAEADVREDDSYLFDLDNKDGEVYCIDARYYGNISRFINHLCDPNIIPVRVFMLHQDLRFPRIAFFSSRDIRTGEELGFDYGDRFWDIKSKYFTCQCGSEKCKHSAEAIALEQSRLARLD
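AlphaScreen detection with an anti-monomethyl H3K9 antibody quantified product after a 2 h room-temperature reaction containing 500 nM biotinylated H3K9 peptide, 20 µM SAM and 20 nM enzyme, which had been preincubated 15 min with compound.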
JMJD2E inh = qHTS Assay for Inhibitors of Human Jumonji Domain Containing 2E (JMJD2E) | Lysine-specific demethylase 4E (Homo sapiens), B2RXH2 | JMJD2E catalytic domain, FDH-coupled NADH fluorescence (FDH is formaldehyde dehydrogenase) | Potency, µM (highest dose often 57.1 µM), without a hit: top-dose activity change, negative = inhibition, actives largely listed as inhibitors | hit rate 1.6% among 230,000; active = well fitted inhibition curve with a large enough effect, not every such curve was filed as active; inconclusive = small, poorly fitted or top-dose-only effect, or another doubt; inactive = no such curve, though single readings can be large or run the other way;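 also: potency is read from the fitted curve at half-maximal effect; 0% = wells with enzyme and -100% = buffer wells without enzyme; nearly all actives have a fitted effect of over 50% in size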
Target sequence (B2RXH2 1-337 limits assumed): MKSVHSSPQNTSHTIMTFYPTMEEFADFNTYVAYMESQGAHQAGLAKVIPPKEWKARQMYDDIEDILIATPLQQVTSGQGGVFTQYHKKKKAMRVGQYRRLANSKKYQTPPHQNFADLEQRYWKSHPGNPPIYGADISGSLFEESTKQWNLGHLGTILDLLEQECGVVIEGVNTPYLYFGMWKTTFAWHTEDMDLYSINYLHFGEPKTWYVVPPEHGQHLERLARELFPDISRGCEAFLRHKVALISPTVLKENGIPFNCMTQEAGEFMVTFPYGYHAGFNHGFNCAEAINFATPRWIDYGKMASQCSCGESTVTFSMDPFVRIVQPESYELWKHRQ
ALDH1A1 inh = qHTS Assay for Inhibitors of Aldehyde Dehydrogenase 1 (ALDH1A1) | Aldehyde dehydrogenase 1A1 (Homo sapiens), P00352 | Purified ALDH1A1, NADH fluorescence, propionaldehyde substrate | Potency, µM (top dose mostly 75.3 µM), for inactives: at the highest dose activity, negative = inhibition, usual class: inhibitors | hit rate 7.3% among 220,000 | AID 1030, 2008; active = well fitted inhibition curve with a large enough effect, not every such curve was filed as active; inconclusive = small, poorly fitted or top-dose-only effect, or another doubt; inactive = no such curve, though single readings can be large or run the other way;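 also: potency is read from the fitted curve at half-maximal effect; plate controls were no enzyme wells and a reference inhibitor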
Sfp PPTase inh = qHTS Assay for Inhibitors of Bacillus subtilis Sfp phosphopantetheinyl transferase (PPTase); 4'-phosphopantetheinyl transferase ffp (Bacillus subtilis), Q9F4F7; Biochemical Sfp PPTase activity, qHTS; Potency, µM, inactives show largest response in the series, negative = inhibition, usual class: inhibitors; hit rate 3.5% among 310,000;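 also: the enzyme is Sfp with the accession as filed and its product quenches rhodamine fluorescence; potency is read from the fitted curve at half-maximal effect; 0% = enzyme reaction without inhibitor and -100% = no enzyme wells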
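Sfp 15 nM + cpd, 15 min RT; start w/ rhodamine-CoA 5 uM, BHQ-2-YbbR 12.5 uM (final); 50 mM Hepes pH 7.6, 10 mM MgCl2, 0.01% NP-40, 0.01% BSA; read 525/598 nm at 0 and 30 min.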
miR-21 act = qHTS Assay for Modulators of miRNAs and/orActivators of miR-21; AID 2288, 2010; HeLa miR-21 FLuc reporter, luciferase, 48 h; 340,000 tested, under 10 active; Potency, µM (top dose mostly 38.3 µM), without a hit: at the top dose activity change, positive = activation, most hits filed as activators;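 also: % of control where 0% means no effect; miR-21 action dims this reporter so a rising signal means less miR-21 action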
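HeLa cells stably expressing CMV-driven firefly luciferase with a downstream miR-21 binding sequence, endogenously expressing miR-21, were treated with titrations (up to about 40uM final) for 48 hours at 37 degree Celsius. Luciferase luminescence was read after lysis.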
LMNA splice mod = qHTS Assay for Modulators of Lamin A Splicing | HeLa LMNA splicing GFP/RFP minigene ratio, 48 h | Potency, µM (doses to about 46.1 µM), without a hit: at the highest dose ratio change, negative = inhibition, most hits filed as inhibitors | hit rate 0.01% among 200,000 | AID 1487, 2009; active = well fitted inhibition curve with a large enough effect in the signal ratio, with a control signal flat, not every such curve was filed as active; inconclusive = small, poorly fitted or top-dose-only effect, or effect the other way, or a change in a side signal; the % refers to the signal ratio; also: potency is read from the fitted curve at half-maximal effect; % is scaled to controls: 0 for no effect and ±100 for the full control effect
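S3 HeLa stable clones carrying a lamin A-EGFP splicing minigene plus DsRed2 were seeded at 600 cells/well in Opti-MEM with 2% FBS, pin-dosed and incubated 48 h at 37°C. Acumen cytometry (488 nm) gave the GFP/RFP total-intensity ratio.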
* marks the source's active call; other numbers are inactive results; ? = inconclusive; / = no result given; ! = not active in a repeat; [ ] = dose if it differs, or a comment. Sampled rows, rich in hits. Any-hit rate of the full collection: about 13%. Unless noted, calls follow the shape of the dose curve; as a rule, active = well fitted curve in the direction sought with a large enough effect; inconclusive = small, poorly fitted or top-dose-only effect, or another doubt; inactive = no such curve, though single readings can be large; an effect the other way counts as inactive or inconclusive.

SMILES | G9a inh | JMJD2E inh | ALDH1A1 inh | Sfp PPTase inh | miR-21 act | LMNA splice mod
O=P(OCCCl)(OCCCl)OCCCl | / | / | 28µM* | / | / | /
Cc1cccc(N2CCN(C(=O)C34CC5CC(CC(C5)C3)C4)CC2)c1C | 1.6µM* | 0% | -11% | 10% | -8% | -2%
O=C(c1sc2ccccc2c1Cl)N1CCC2(CC1)OCCO2 | ? | 4% | 10µM* | 15% | -32% | -15%
O=C(CCN1CCOCC1)Nc1ccc(Br)cc1C(=O)c1ccccc1 | 35µM* | / | / | -10% | -1% | /
COC(=O)c1c(C)n(Cc2ccco2)c2ccc(O)cc12 | ? | -5% | 20µM* | ? | 11% | ?
CNC(=O)OCc1n(C)cc[n+]1C | 6.3µM* | ? | -14% | 3% | -13% | 5%
COc1cc([C@H]2c3cc4c(cc3[C@@H](O)[C@@H]3COC(=O)[C@H]23)OCO4)cc(OC)c1OC | 18%[21.5 µM] | -4%[25.5 µM] | -5%[20.9 µM] | 11% | / | ?
O=C(Cn1c2c(c(-c3ccccc3Cl)cc1=O)CCC2)N1CCC2(CC1)OCCO2 | -33%[59 µM] | 1% | ? | 22µM* | -11% | -4%
CC(=O)c1c(COC(=O)c2cccnc2)nc2ccccc2[n+]1[O-] | 10µM* | -2% | -4% | 3% | 4% | 5%
COc1ccccc1OCCNC(=O)c1cc(=O)[nH]c2ccccc12 | -5%[59 µM] | ? | / | 6% | 3% | /
COc1ccc2[nH]c3c(c2c1)CCN=C3C | 8.9µM* | ? | 3%[20.9 µM] | -10% | / | -13%
OCc1cnc[nH]1 | 12µM*! | ? | 1% | 17% | -3% | -4%
CC(=O)c1ccc2c(c1)C1C(Cl)C(Sc3ccccc3[N+](=O)[O-])CC1C(c1ccccc1)N2 (stereo unspecified) | 10µM* | -12% | 7.9µM* | -25% | -1% | -12%
C=CCN1C[C@@H](C)N([C@H](c2ccc(C(=O)N(CC)CC)cc2)c2cccc(OC)c2)C[C@@H]1C | ? | 2% | -6% | / | / | ?
O=C(O)C1CN(CP(=O)(O)O)CCN1 (stereo unspecified) | 20%[59 µM] | / | 2% | 0% | / | /
Cc1cc(C)nc(N/N=C/C2=C(O)CC(c3ccccc3)CC2=O)n1 (stereo unspecified) | -13% | ? | / | 11% | 11% | /
Cc1ccnc(NS(=O)(=O)c2ccc(N=Cc3c(O)n(C)c(=O)n(C)c3=O)cc2)n1 | 45µM* | ? | -7% | -15% | 1% | /
Cn1c(=O)c2c(-c3ccccc3)n3c(c2n(C)c1=O)C(c1cc(Cl)ccc1O)Nc1ccccc1-3 (stereo unspecified) | ? | / | / | / | 2% | /
COc1ccc2c(c1)CCC1C2CC[C@@]2(C)C(O)CCC12 (stereo partly specified) | / | 3% | -7% | 5% | / | ?
C[C@]12CCC(=O)C[C@H]1CC[C@@H]1[C@@H]2CC[C@]2(C)[C@@H](O)CC[C@@H]12 | -7%[12.7 µM] | / | / | / | / | /
O=C(c1ccccc1)[C@H]1[C@H](c2ccccc2[N+](=O)[O-])N1C1CCCCC1 (stereo partly specified) | / | / | 3%[13.5 µM] | / | / | /
O=C(CNC(=O)c1ccccc1)NCC(=O)OCC(=O)c1ccc([N+](=O)[O-])cc1 | 8.9µM* | -12% | 0.89µM* | 28µM* | -1% | -14%
C[C@]12CC[C@@H]3c4ccc(O)cc4CC[C@H]3[C@@H]1C[C@@H](O)[C@@H]2O[C@@H]1O[C@H](C(=O)O)[C@@H](O)[C@H](O)[C@H]1O | ? | 22µM* | -4% | -19% | -17% | -9%
COc1cc(OC)c(OC)cc1CNCCc1ccc2c(c1)OCO2 | 28µM* | / | / | -3% | -6% | /
O=C(Nc1ccccc1)c1ccccc1I | / | / | / | -14% | / | /
CN1CC[C@@]2(C)c3cc(O)ccc3N(C)[C@@H]12 | / | 6.3µM* | -4% | -5% | / | /
COc1cccc(CNCCc2ccc3c(c2)OCO3)c1OC | 9%[0.501 µM] | / | / | -26% | -21% | /
